# In PubChem BioAssay:
# The source made the active and inactive calls. Unless noted, the rule behind the calls is not given here.
# Key:
# [1] = anti-His antibody binders, primary screen, artefact control for SMM control protein annotation, biochemical, small-molecule microarray, 635 nm fluorescence (AID 1128); conditions: anti-His Alexa647 antibody binding, higher = more signal;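 note: score merges feature fluorescence with signal-to-noise for each printed compound spot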
# [2] = tested on: Human papillomavirus type 1a E7 protein (residues 1-88); assay: HPV1a E7 small-molecule binders, primary screen, biochemical, small-molecule microarray, residues 1-88, 635 nm (AID 1129); conditions: small-molecule microarray binding, fluorescence 635 nm; higher = more signal
# [3] = target: Focal adhesion kinase 1 (Homo sapiens) (UniProt Q05397); assay: small-molecule microarray binders of FAK, primary screen, biochemical, 635/667 nm fluorescence, BSA, DTT (AID 1130); conditions: PTK2 binding, 635 nm fluorescence, higher = more signal;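 note: composite of spot emission at 667 nm and signal to noise over triplicate slides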
# Focal adhesion kinase 1 (Homo sapiens), sequence (Q05397 whole entry, looked up): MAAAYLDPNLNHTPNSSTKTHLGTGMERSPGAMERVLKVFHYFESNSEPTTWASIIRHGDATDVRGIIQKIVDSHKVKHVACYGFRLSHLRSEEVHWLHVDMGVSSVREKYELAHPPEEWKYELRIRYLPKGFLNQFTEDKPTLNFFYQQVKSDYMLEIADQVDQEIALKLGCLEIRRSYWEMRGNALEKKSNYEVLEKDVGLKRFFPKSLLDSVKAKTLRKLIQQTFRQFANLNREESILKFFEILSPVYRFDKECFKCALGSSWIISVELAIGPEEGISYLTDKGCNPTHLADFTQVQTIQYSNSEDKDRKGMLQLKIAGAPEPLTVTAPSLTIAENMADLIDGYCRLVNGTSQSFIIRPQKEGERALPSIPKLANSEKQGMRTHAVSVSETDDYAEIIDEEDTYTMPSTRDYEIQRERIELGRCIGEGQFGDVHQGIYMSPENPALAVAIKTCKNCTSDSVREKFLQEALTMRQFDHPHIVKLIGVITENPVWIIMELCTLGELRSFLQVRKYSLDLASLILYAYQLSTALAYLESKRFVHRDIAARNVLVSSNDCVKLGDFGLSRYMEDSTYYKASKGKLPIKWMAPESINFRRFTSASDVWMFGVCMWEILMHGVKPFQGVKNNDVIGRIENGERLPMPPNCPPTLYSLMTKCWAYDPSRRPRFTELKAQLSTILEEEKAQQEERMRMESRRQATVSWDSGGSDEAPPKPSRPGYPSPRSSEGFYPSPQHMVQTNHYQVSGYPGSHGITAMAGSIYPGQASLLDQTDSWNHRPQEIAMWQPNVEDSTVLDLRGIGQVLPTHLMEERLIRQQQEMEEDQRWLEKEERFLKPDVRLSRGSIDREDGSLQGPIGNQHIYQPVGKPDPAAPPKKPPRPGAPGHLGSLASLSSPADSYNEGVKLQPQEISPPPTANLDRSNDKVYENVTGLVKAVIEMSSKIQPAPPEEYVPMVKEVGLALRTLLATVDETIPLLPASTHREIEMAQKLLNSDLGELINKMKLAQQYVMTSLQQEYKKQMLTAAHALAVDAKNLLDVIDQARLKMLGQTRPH
# [4] = tested on: Fibrinogen (Alexa647-labelled); assay: fibrinogen binders on compound microarrays, profiling panel, artefact control for SMM control-protein annotation, biochemical, small-molecule microarray, 635/667 nm fluorescence (AID 1131); conditions: fibrinogen-A647 binding fluorescence, higher = more signal;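 note: z-score merges 667 nm fluorescence with per-spot signal-to-noise over triplicate slides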
# [5] = target: Follistatin (Homo sapiens) (UniProt P19883); assay: follistatin binders on small-molecule microarrays, primary screen, biochemical, small-molecule microarray, 635/667 nm fluorescence (AID 1132); conditions: FST binding, 635 nm fluorescence, higher = more signal
# Follistatin (Homo sapiens), sequence (P19883 whole entry, looked up): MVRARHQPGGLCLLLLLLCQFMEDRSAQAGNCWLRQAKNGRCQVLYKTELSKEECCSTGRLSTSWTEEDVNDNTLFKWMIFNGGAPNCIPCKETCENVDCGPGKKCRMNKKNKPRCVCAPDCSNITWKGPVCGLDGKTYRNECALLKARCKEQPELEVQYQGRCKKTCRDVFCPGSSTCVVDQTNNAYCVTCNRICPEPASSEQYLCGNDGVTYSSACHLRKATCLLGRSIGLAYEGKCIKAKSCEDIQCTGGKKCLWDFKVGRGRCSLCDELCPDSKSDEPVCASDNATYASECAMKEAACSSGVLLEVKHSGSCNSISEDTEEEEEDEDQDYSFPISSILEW
# [6] = target: Fibroblast growth factor 2 (Homo sapiens) (UniProt P09038); assay: FGF2 binders on small-molecule microarrays, primary screen, biochemical, small-molecule microarray, 635/667 nm fluorescence (AID 1133); conditions: small-molecule microarray binding, FGF2, fluorescence 635/667; higher = more signal
# Fibroblast growth factor 2 (Homo sapiens), sequence (P09038 whole entry, looked up): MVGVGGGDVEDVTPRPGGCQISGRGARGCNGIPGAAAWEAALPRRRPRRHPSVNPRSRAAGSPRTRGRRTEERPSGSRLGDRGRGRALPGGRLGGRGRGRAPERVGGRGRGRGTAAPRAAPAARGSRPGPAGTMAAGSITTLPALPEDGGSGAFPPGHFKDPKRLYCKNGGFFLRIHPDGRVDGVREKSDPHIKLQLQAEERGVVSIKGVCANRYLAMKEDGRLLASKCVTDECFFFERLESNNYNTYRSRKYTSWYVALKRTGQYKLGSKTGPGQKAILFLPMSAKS
# [7] = mitochondrial membrane potential change in A549 cells, profiling panel, cell-based, JC-1 fluorescence, basal, 24 h, 100 nL (AID 1138); conditions: higher = more signal;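 note: A549 lung adenocarcinoma cells under basal conditions with no added stimulus; test concentration not given here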
# Lefty1 = Lefty1 binders on small-molecule microarrays, primary screen, biochemical, small-molecule microarray, 635/667 nm fluorescence (AID 1139); conditions: small-molecule microarray binding, fluorescence 635/667; higher = more signal
# [8] = tested on: wheat germ agglutinin (Triticum aestivum), Alexa647-labelled; assay: wheat germ agglutinin binders on compound microarrays, profiling panel, artefact control for SMM control-protein annotation, biochemical, small-molecule microarray, 635/667 nm fluorescence (AID 1140); conditions: WGA-A647 binding, 635 nm fluorescence, higher = more signal;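 note: score merges 667 nm feature emission with signal to noise over triplicate slides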
# [9] = target: Luciferin 4-monooxygenase (Photinus pyralis) (UniProt P08659); assay: firefly luciferase enzyme inhibitors, primary screen, biochemical, luminescence, purified enzyme, 2006 set (AID 1141); conditions: SteadyGlo luminescence, 30 min, higher = more signal, called active from +8 up or from −8 down;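 note: cell-free assay with purified firefly luciferase at 100 ng per well in PBS; test concentration not given here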
# Luciferin 4-monooxygenase (Photinus pyralis), sequence (P08659 whole entry, looked up): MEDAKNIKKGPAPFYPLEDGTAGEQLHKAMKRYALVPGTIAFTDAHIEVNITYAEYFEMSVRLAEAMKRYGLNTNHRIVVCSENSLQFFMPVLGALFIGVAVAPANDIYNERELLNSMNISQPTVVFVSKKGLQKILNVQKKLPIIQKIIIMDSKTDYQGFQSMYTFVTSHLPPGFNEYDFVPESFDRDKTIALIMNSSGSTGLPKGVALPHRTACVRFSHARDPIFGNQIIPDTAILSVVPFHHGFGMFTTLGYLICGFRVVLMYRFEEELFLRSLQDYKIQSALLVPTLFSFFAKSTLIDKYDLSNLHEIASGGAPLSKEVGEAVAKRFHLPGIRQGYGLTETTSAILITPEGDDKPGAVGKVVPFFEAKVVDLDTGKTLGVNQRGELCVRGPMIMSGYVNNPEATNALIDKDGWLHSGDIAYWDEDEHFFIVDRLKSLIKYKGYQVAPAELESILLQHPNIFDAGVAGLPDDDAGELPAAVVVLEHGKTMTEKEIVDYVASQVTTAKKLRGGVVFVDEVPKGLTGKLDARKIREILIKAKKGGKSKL
# [10] = tested on: Wnt5a (protein binding on small-molecule microarray); assay: Wnt5a binders on small-molecule microarray, primary screen, biophysical, 635/667 nm fluorescence (AID 1142); conditions: 635 nm fluorescence, higher = more signal;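 note: fluorescence read at 667 nm with signal to noise per printed feature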
# [11] = cell viability in Huh7 cells, primary screen, cytotoxicity control for HCV replication inhibitor project, CellTiter-Glo luminescence, basal, 48 h (AID 1143); conditions: Huh7 HCV replicon, higher = more signal, called active from +8 up or from −8 down;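 note: Huh7 hepatoma cells carrying a hepatitis C replication reporter with no stimulus; test concentration not given here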
# [12] = P. aeruginosa biofilm formation inhibitors, primary screen, PAO1 strain, BacTiter-Glo luminescence, LB-PBS (AID 1144); conditions: 12 h, higher = more signal
# [13] = CREB reporter modulators without forskolin, primary screen, cell-based, PC12, CRE-LacZ reporter, unstimulated (AID 1145); conditions: no forskolin, luminescence, 4.5 h, higher = more signal, called active from +8 up or from −8 down
# [14] = CREB reporter modulators under forskolin, primary screen, cell-based, PC12, CRE-LacZ reporter, forskolin-stimulated (AID 1146); conditions: luminescence, 4.5 h, higher = more signal, called active from +8 up or from −8 down;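 note: PC12 cells with 6xCRE LacZ reporter stimulated by forskolin 10 µM; beta-galactosidase reporter signal reflecting CREB driven transcription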
# [15] = target: Streptavidin (Streptomyces avidinii) (UniProt P22629); assay: streptavidin binders on small-molecule microarray, primary screen, artefact control for SMM compound annotation, biophysical, 635/667 nm fluorescence (AID 1147); conditions: streptavidin binding, higher = more signal;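 note: signal reflects streptavidin binding to arrayed compounds as a control protein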
# Streptavidin (Streptomyces avidinii), sequence (P22629 whole entry, looked up): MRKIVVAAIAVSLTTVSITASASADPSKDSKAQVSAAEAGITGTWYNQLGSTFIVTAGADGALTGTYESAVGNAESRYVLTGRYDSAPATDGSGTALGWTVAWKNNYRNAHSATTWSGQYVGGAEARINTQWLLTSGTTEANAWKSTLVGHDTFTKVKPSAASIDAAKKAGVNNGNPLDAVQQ
# [16] = small-molecule binders of probe aInhba, primary screen, biochemical, small-molecule microarray, 635/667 nm fluorescence (AID 1148); conditions: higher = more signal;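 note: score merges 667nm spot fluorescence with signal-to-noise for antibody binding to printed compounds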
# Torsin-1A (Homo sapiens) [17] = target: Torsin-1A (Homo sapiens) (UniProt O14656); assay: torsin A binders from cell lysate, primary screen, small-molecule microarray, wild-type, 635/667 nm (AID 1149); conditions: COS7 hTOR1A-WT lysate, 635 nm fluorescence, higher = more signal
# Torsin-1A (Homo sapiens), sequence (O14656 whole entry, looked up): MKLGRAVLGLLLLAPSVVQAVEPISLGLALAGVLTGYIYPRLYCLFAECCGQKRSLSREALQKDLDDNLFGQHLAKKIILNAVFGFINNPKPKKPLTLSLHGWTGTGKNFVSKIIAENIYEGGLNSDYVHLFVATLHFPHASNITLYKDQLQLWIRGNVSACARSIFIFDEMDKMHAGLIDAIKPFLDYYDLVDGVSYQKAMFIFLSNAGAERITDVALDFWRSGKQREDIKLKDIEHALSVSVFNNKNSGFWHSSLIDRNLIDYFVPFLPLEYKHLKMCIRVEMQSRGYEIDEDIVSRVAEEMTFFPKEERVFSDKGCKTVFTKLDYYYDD
# Torsin-1A (Homo sapiens) [18] = target: Torsin-1A (Homo sapiens) (UniProt O14656); assay: small-molecule binders of mutant TOR1A in lysate, primary screen, cell lysate, small-molecule microarray, COS7 lysate, 635/667 nm fluorescence (AID 1150); conditions: COS7 hTOR1A mutant lysate, 635 nm fluorescence, higher = more signal;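 note: score pools 667 nm emission and signal to noise measuring lysate protein binding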
# [19] = tested on: Sonic hedgehog protein (Shh); assay: small-molecule binders of Shh protein, primary screen, biochemical, small-molecule microarray, 635/667 nm fluorescence (AID 1151); conditions: small-molecule microarray binding, 635 nm fluorescence; higher = more signal;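 note: Shh protein binding to compounds spotted on small-molecule microarray slides; score combines spot fluorescence intensity with signal-to-noise across triplicate slides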
SMILES,composite z-score [1],composite z-score [2],composite z-score [3],composite z-score [4],composite z-score [5],composite z-score [6],z-score [7],composite z-score (Lefty1),composite z-score [8],z-score [9],composite z-score [10],z-score [11],z-score [12],z-score [13],z-score [14],composite z-score [15],composite z-score [16],composite z-score (Torsin-1A (Homo sapiens) [17]),composite z-score (Torsin-1A (Homo sapiens) [18]),composite z-score [19]
CCCC=C(CCC)[C@@H](NC(=O)c1ccc(-c2ccccc2)cc1)c1ccc(C(=O)OC)cc1,0.377,1.19,0.296,0.967,0.142,-0.558,-0.457,-0.182,1.2,1.93 (inactive),-0.0745,-0.116 (inactive),0.29 (inactive),0.576 (inactive),0.381 (inactive),1.09,0.0872,-0.162,0.0735,-0.809
CC(C)[C@@H](OCc1ccccc1)[C@H](C)C=NO[C@H](C)c1cn([C@H](CO)Cc2ccccc2)nn1,0.424,0.222,-0.238,0.286,0.171,0.446,0.506,0.913,0.106,-1.62 (inactive),0.231,-1.28 (inactive),0.403 (inactive),0.987 (inactive),-0.437 (inactive),0.808,-0.126,0.353,1.15,0.29
COC(=O)[C@H]1COC(c2ccc(OCCCO)cc2)=N1,-0.748,-0.877,-0.57,-4.27,0.267,1.14,-0.765,-0.878,0.177,-21.6 (active),-0.0323,-0.597 (inactive),-0.767 (inactive),0.0686 (inactive),0.697 (inactive),-0.998,-0.204,0.337,1.4,-0.196
COc1ccc(O[C@H]2C=C[C@@H](c3ccccc3)O[C@@H]2COC(=O)CCC(C)=NO[C@@H](C)c2cc(-c3c(C)cc(C)cc3C)no2)cc1,-0.566,-0.23,-0.174,-0.223,-1.32,-0.848,0.67,-0.773,-0.204,1.21 (inactive),-0.61,-0.961 (inactive),-0.587 (inactive),-0.315 (inactive),0.65 (inactive),-0.987,-0.295,-1.29,-1.04,0.224
COC(=O)[C@@]1(Cc2ccc(F)cc2)[C@@H]2C(=CC(=O)[C@H]2CC(=O)C(=O)N(C)C)CN1C(=O)c1ccccc1,2.36,1.26,1.09,0.981,0.635,-0.54,0.589,-0.421,0.847,1.24 (inactive),0.392,-3.59 (inactive),0.504 (inactive),-0.179 (inactive),-0.196 (inactive),1.7,0.38,-0.441,0.283,-0.367
